Source: PubChem BioAssay
A selection: hits, their analogues and other compounds. The true share with any hit is near 12%.
FMDV antiviral: High Throughput Screening for Foot and Mouth Disease Virus Antivirals; 410,000 tested, 1.2% active; AID 1159524, 2015; FMDV antiviral cell-based qHTS; Potency, µM (top dose mostly 57.9 µM), for the others: at the top dose activity change, negative = inhibition, hits mostly inhibitors; calls by dose curve; tested in HEK293T cells; further: read-out not given here; potency means the concentration at half of the fitted maximal effect; on the % scale 0 is the no-effect control and ±100 the full control effect; nearly all actives have a fitted effect of over 45% in size
Sm TGR inh: qHTS Assay for the Inhibitors of Schistosoma Mansoni Peroxiredoxins; purified TGR, DTNB reduction, TNB absorbance 405 nm; Potency, µM (series often up to 114 µM), inactives show at the highest dose activity change, negative = inhibition, actives largely listed as inhibitors; 360,000 tested, 3% active; AID 485364, 2010; active means well fitted inhibition curve with a large enough effect; inconclusive means small, poorly fitted or top-dose-only effect; inactive means no such curve, though single readings can be large or run the other way; further: potency means the concentration at half of the fitted maximal effect; on the % scale 0 is the no-effect control and ±100 the full control effect; nearly all actives have a fitted effect of over 60% in size
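First, TGR (20 nM dispensed) and NADPH were mixed with compound. Second, a 15 min room-temperature incubation followed. Third, further NADPH and then DTNB were added to start the reaction. Finally, TNB absorbance was monitored kinetically.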
CHX counter: Cycloheximide Counterscreen for Small Molecule Inhibitors of Shiga Toxin; cell reporter, cycloheximide protein synthesis inhibition counterscreen; max response, %; AID 2314, 2010; 300,000 tested, 12% active; in the data active means max response mostly above about 13%, no sharp cut-off; inactive means mostly below about 14%; further: read at 38.3 µM for the half of the compounds with a filed dose; 0% is about no effect
Shiga toxin inh: A qHTS for Small Molecule Inhibitors of Shiga Toxin; Vero cells, Shiga toxin protein synthesis inhibition reporter; inhibition, % at 38.7 µM; 290,000 tested, 9.2% active; in the data active means inhibition mostly above about 28%, no sharp cut-off; inactive means mostly below about 43%; further: 0% is about no effect
* hit, by the source's call; ? = inconclusive; / = no result shown.

SMILES	FMDV antiviral	Sm TGR inh	CHX counter	Shiga toxin inh
CCC1CN(C(=O)Nc2cccc3c2CCCC3)c2cc(Cl)ccc2O1 (configuration not stated)	-23%	-5%	/	/
CCc1ccc(NC(=O)C2CCCN(S(=O)(=O)c3c(C)noc3/C=C/N(C)C)C2)cc1 (configuration not stated)	0%	0%	/	/
O=C(Nc1cccnc1)c1cnc2ccccc2n1	18%	-10%	13*	70*
Cc1ccc(S(N)(=O)=O)cc1NC(=O)C1CC2CCC1C2 (configuration not stated)	/	15%	-2	-12
O=C(COc1ccc(S(=O)(=O)N2CCCC2)cc1)Nc1ccc2c(c1)OCCO2	17%	/	24*	44*
Cc1cccc(NC(=O)Cn2c(/C=C/c3ccccc3)nc3ccccc32)c1	23%	-10%	28*	111*
CC1(C)CC(=O)C(CC2C(=O)CC(C)(C)CC2=O)C(=O)C1	-12%	2µM*	-2	-1
Cc1cc(/C=C2/C(=N)N3C(=NC2=O)SN=C3S(C)(=O)=O)c(C)n1-c1ccccc1F	-23%	-23%	6	61
Cc1ccc(N2CC(NC(=O)c3cccs3)CC2=O)cc1C (configuration not stated)	-13%	6%	/	/
O=C(CSc1nnc(COc2ccccc2)n1Cc1ccco1)Nc1ccc2c(c1)OCCO2	-13%	-9%	-1	-6
COc1ccccc1CCNC(=O)C(=O)NCC(c1ccc2c(c1)OCO2)N1CCOCC1 (configuration not stated)	-23%	8%	/	/
NS(=O)(=O)c1ccc(NC(=O)C2Cc3ccccc3CN2C(=O)c2ccco2)cc1 (configuration not stated)	-8%	45µM*	-6	15
COC(=O)c1ccccc1NC(=O)CSc1nnc(-c2cccnc2)o1	58%	11%	21*	65
Cc1nc(-c2ccccc2)sc1C(=O)NN	8%	0%	-8	-10
Cc1ccc(-c2cc(-c3ccccc3C)[nH]n2)c(O)c1	18%	6%	40*	42*
O=C1CCCC/C1=C/Nc1ccc(C(=O)O)cc1	37%	?	30*	42
CCN(Cc1ccncc1)Cc1c(O)ccc2cc(Br)ccc12	-12%	1.8µM*	3	34
CC1Cc2nc(SCC(=O)NCc3ccco3)n(Cc3ccccc3)c(=O)c2S1 (configuration not stated)	24%	-20%	17	36*
COc1cccc(C(NC(C)=O)c2nc(-c3cc4ccccc4o3)cs2)c1 (configuration not stated)	-16%	/	/	/
CC(C)(C)NC(=O)COC(=O)c1c2c(nc3ccccc13)CCC2	-21%	-18%	-3	-2
O=C(COc1ccc(Cl)cc1Cl)Nc1ccc(-c2ccc(N3CCOCC3)nn2)cc1	-18%	0%	/	/
Cc1cccc(NC(=O)C(NS(=O)(=O)c2cccc3nsnc23)c2ccccc2)c1C (configuration not stated)	11%	8%	/	/
Cc1ccc(C)c(N2CCN(C(=O)C(CC(C)C)NS(=O)(=O)c3ccc4nc(C)sc4c3)CC2)c1 (configuration not stated)	-7%	7%	/	/
O=C(Nc1cccc(-c2cn3ccccc3n2)c1)c1ccccc1	-28%	0%	34*	57*
Cc1ccc(-c2nc3cccc(C)n3c2Nc2ccc3c(c2)OCO3)o1	8%	?	/	/
SMILES	FMDV antiviral	Sm TGR inh	CHX counter	Shiga toxin inh
O=C(NC(c1cccnc1)C(F)(F)F)c1cc(COc2ccc3c(c2)CCCC3)on1 (configuration not stated)	0%	3%	46*	100*
Cc1cc(C2=NNC(=NC3CC3)SC2)c(C)n1-c1ccccc1	0.1µM*	-2%	-1	-6
Cc1cc(N2CCOCC2)nc2ccc(NC(=O)CCC(=O)N3CCN(c4ccccc4F)CC3)cc12	-7%	-12%	22*	29
CCCC(=O)Nc1ccc(NC(=O)c2ccccc2OC)cn1	31%	0%	10	23
Cc1ccc(C)n1-c1nnc(N2CCCC(C(=O)Nc3ccccc3Br)C2)s1 (configuration not stated)	0%	?	/	/
COc1ccccc1OCc1ccc(C(=O)NN)o1	5%	17%	19*	42*
O=C(COc1ccc([N+](=O)[O-])cc1)NCCC1=CCCCC1	-21%	0%	0	15
CCn1cc(C(=O)NCCc2ccc(OC)c(OC)c2)c(=O)c2cc(S(=O)(=O)N3CCC(C)CC3)ccc21	-26%	7%	/	/
COc1ccc(N2CC(C(=O)NC3CCCCC3)CC2=O)cc1 (configuration not stated)	11%	-9%	-9	2
Nc1nc(Cl)nc2c1ncn2C1OC(CO)C(O)C1F (configuration not stated)	6%	/	-3	-10
C=C1C(=O)C=C2CN(C(=O)c3ccccc3)[C@@](Cc3ccc(F)cc3)(C(=O)OC)[C@@H]12	3.2µM*	10µM*	-11	-31
NS(=O)(=O)c1ccc(NC(=S)NC2CCCC2)cc1	0%	-32%	-3	14
COc1ccc(NC(=O)c2c(C)oc3ccc(O)c(CN4CCN(Cc5ccccc5)CC4)c23)cc1	-22%	9%	/	/
Cc1cc(OCCn2c(CCNC(=O)C3CCCCC3)nc3ccccc32)ccc1Cl	-19%	-12%	-8	-9
COc1cccc(NC(=O)CSC2=C(C#N)C(c3ccco3)C3=C(CCCC3=O)N2)c1 (configuration not stated)	14%	-34%	36*	92*
COc1cc2nc(NCCc3ccccc3)n3nc(-c4cccnc4)nc3c2cc1OC	-9%	3%	/	/
O=C(c1ccco1)N1CCN(C(=O)c2cc(-c3ccccc3)nc3ccccc23)CC1	8%	-14%	19*	13
COc1ccc(C(=O)Nn2c(SCC(=O)NCC3CCCO3)nc3ccccc3c2=O)cc1 (configuration not stated)	11µM*	2%	-2	-10
O=C(Nc1cccc(S(=O)(=O)N2CCCCC2)c1)c1ccc2ncsc2c1	-14%	5%	86*	89*
Cc1ccc(C(=O)Nc2ccc3c(c2)CCC3)cc1	-20%	/	24	5
Cc1cccc(NC(=O)c2cnc3n(c2=O)CCS3)c1	41%	3%	21*	17*
CC(C)OC(=O)CC(=O)CSc1nc2c(cc1C#N)CCCCC2	42%	-6%	52*	72*
c1cncc(-c2csc(NCc3ccco3)n2)c1	44%	2%	32*	38*
COc1cc(/C=C/c2noc(-c3ccccc3O)n2)cc(OC)c1OC	27%	-5%	18	26
CCOCCSc1c(C)cnc2c1c(=O)n(C)c(=O)n2C	0%	-3%	/	/
SMILES	FMDV antiviral	Sm TGR inh	CHX counter	Shiga toxin inh
COc1ccc(N2CCN(CCCNC(=O)c3ccc(CS(=O)(=O)c4ccc(OC)cc4)o3)CC2)cc1	-12%	-6%	-2	-10
Cc1c(NC(=O)Cc2ccc(Cl)cc2)cccc1-c1nc2cccnc2s1	0%	2%	/	/
CCOC(=O)c1ccc(NC(=O)COCc2cc(-c3ccc4c(c3)OCO4)on2)cc1	-23%	-3%	/	/
CN(CCc1ccccn1)c1ncnc2[nH]ncc12	40%	5%	19	33*
O=C(NC(c1ccccc1)c1ccc2ccccc2n1)C1CCN(CCOc2ccc(Cl)cc2)CC1 (configuration not stated)	32µM*	/	/	/
COc1ccc(OC)c(S(=O)(=O)N2CCC(C(=O)Nc3ccc(C)c(C)c3)CC2)c1	25µM*	2%	-1	-13
CCOC(=O)C1=C(CN2CCN(c3ccccc3)CC2)NC(=O)NC1c1ccc(C)cc1 (configuration not stated)	-15%	?	/	/
